Laboratory results published in PubChem BioAssay (NCATS).
Inconclusive results are not listed. The source made the active and inactive calls. Unless noted, the call rests on the fitted dose curve; in most records, active means well fitted curve in the direction sought with a large enough effect; inconclusive means small, poorly fitted or top-dose-only effect, or another doubt; inactive means no such curve, though single readings can be large; an effect the other way counts as inactive or inconclusive.

How the values were obtained:
[1] = Cell Viability - BJ (AID 421; calls by dose curve;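 further: potency means the concentration at half of the fitted maximal effect; cells exposed to compound for 40 hours at 37 °C before readout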); settings: BJ fibroblast viability, qHTS
Summary of the method: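 Cytotoxicity in human BJ foreskin fibroblasts is scored as loss of cellular ATP after a 40-hour exposure, measured by luciferase luminescence. Controls are DMSO and 100 uM tamoxifen.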

[2] = Cell Viability - Jurkat (AID 426;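 active means dose-dependent loss of cell ATP signal giving a full or clear fitted curve, ranked by lower potency value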; further: potency means the concentration at half of the fitted maximal effect); settings: qHTS
Summary of the method: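 Jurkat (clone E6-1, human T-cell leukemia) cells, 5000/well in complete medium, were exposed to compound for 40 hr at 37 °C. Viability was read as intracellular ATP by CellTiter-Glo luminescence; AC50 came from Hill fits of concentration-response data.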

[3] = Cell Viability - Hek293 (AID 427;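 active means compounds whose dose-response curve shows a full or clear partial loss of cell viability, called from curve shape rather than a numeric limit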;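 further: potency means the concentration at half of the fitted maximal effect; cells exposed to compound for 40 hours at 37 °C before reading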); settings: qHTS
Summary of the method: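 qHTS, human embryonic kidney (adenovirus-transformed) cells; 40 hr cpd, 37 °C; CellTiter-Glo ATP luminescence. Norm: DMSO = 0, 100 uM tamoxifen = 100% inhibition. Hill-fit AC50.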

[4] = Cell Viability - HepG2 (AID 433; calls by dose curve;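 further: potency means the concentration at half of the fitted maximal effect; potency for ATP loss meaning cytotoxicity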); settings: qHTS
Summary of the method: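 In this qHTS format, a 40 h, 37 °C compound incubation of HepG2 cells in complete medium precedes a 20 min CellTiter-Glo step at room temperature. Tamoxifen and doxorubicin serve as positive controls; Hill-equation fits yield AC50.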

[5] = Cell Viability - SK-N-SH (AID 435; calls by dose curve;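 further: potency means the concentration at half of the fitted maximal effect; compound exposure lasted 40 h at 37 °C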); settings: SK-N-SH neuroblastoma cell viability qHTS
Summary of the method: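 Human neuroblastoma line, 40 h exposure at 37 °C, ATP quantified via luciferase luminescence; DMSO and 100 uM tamoxifen define 0 and 100% inhibition for AC50 fitting.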

[6] = Cell Viability - Renal Proximal Tubule (AID 545); settings: renal proximal tubule cells viability; series mostly up to 91.7 µM;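 further: 0% = DMSO only and -100% = 100 µM tamoxifen; nearly all actives have a fitted effect of over 40% in size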
Summary of the method: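 In this qHTS format, normal rat kidney-derived proximal tubule cells in complete culture medium receive compound titrations, then sit 40 hours at 37 °C before luciferase-based ATP quantitation; potency is reported as AC50 from concentration-response curves.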

[7] = Cellular Toxicity (caspase-3) MRC-5 (AID 659); settings: MRC-5 cells, luminescence, normalized: DMSO 0%, 10 µM staurosporine 100%; series mostly up to 91.7 µM
Summary of the method: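 MRC-5 human normal lung fibroblasts, 1500 cells/well, treated 16 h at 37 °C in complete medium. Caspase 3/7 measured by Caspase-Glo luminescence after 1 h at room temperature. Normalized to DMSO and 10 uM staurosporine; AC50 from Hill fit.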

[8] = Cellular Toxicity (caspase-3) N2a (AID 665); settings: N2a cells, luminescence, normalized: DMSO 0%, 10 µM staurosporine 100%; series mostly up to 92.2 µM;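 further: compound exposure lasted 16 h at 37 °C before readout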
Summary of the method: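 Mouse N2a neuroblastoma cells (1500/well) were treated with compounds for 16 h at 37 °C, then caspase-3/7 activity was read by Caspase-Glo luminescence after 1 h at room temperature. Data were normalized to DMSO and 10 uM staurosporine; AC50 from Hill fits.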

[9] = Cellular Toxicity (caspase-3) Renal Proximal Tubule (AID 667); settings: renal proximal tubule cells; series mostly up to 91.7 µM;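 further: cells exposed to compound for 16 hours at 37 °C before detection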
Summary of the method: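 Caspase-Glo 3/7 read-out, rat primary kidney proximal tubule cells. Compound exposure 16 h, 37 °C; detection after 1 h at RT. Activity scaled to DMSO and 10 uM staurosporine.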

[10] = MultiTox-Fluor Cytotoxicity Assay - LYMP1-002 - Live Cells (AID 955); settings: LYMP1-002 lymphoblastoid live-cell protease fluorescence viability; series mostly up to 46.1 µM; further: on the % scale 0 is the no-effect control and ±100 the full control effect
Summary of the method: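 Human lymphoblastoid LYMP1-002 cells, 2500/well in complete medium, rested 5 hr at 37 C, then exposed to compounds for 16 hr at 37 C. Live-cell protease cleavage of GF-AFC read by fluorescence (Ex/Em 405/510) after 60 min at room temperature; AC50 from Hill fits.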

[11] = MultiTox-Fluor Cytotoxicity Assay - LYMP1-003 - Live Cells (AID 962); settings: LYMP1-003 lymphoblastoid cells, MultiTox-Fluor live-cell protease fluorescence; series mostly up to 92.2 µM;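 further: 0% = DMSO only and full loss = 92 µM tetraoctylammonium bromide; cytotoxic hits lower the live-cell protease signal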
Summary of the method: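 LYMP1-003 human lymphoblastoid cells (2500/well) in complete medium were preincubated 5 hr at 37 C, then exposed to compounds for 16 hr at 37 C. Live-cell protease cleavage of GF-AFC read by fluorescence (Ex/Em 405/510); AC50 from Hill fits.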

[12] = Cell Viability - LYMP1-003 - Assay at 24 hr (AID 963); settings: LYMP1-003 lymphoblastoid cell viability; series mostly up to 92.2 µM;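 further: plate controls were DMSO only for no effect and tetraoctylammonium bromide positive control for full effect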
Summary of the method: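 Human lymphoblastoid LYMP1-003 cells (2500/well) were rested 5 hr at 37 C, then exposed to compounds in complete medium for 24 hr at 37 C. Cellular ATP was quantified by CellTiter-Glo luminescence, and AC50 values came from Hill fits of concentration-response data.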

[13] = Cell Viability - LYMP2-021 (AID 974); settings: LYMP2-021 lymphoblastoid cells viability; series mostly up to 92.2 µM;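 further: compound exposure lasts 24 hours at 37 °C; on the % scale 0 is the no-effect control and ±100 the full control effect; nearly all actives have a fitted effect of over 55% in size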
Summary of the method: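 Human lymphoblastoid cells (2500/well) were preincubated 5 hr at 37 C, then exposed to compounds for 24 hr at 37 C in complete medium. Intracellular ATP was read by CellTiter-Glo luminescence; AC50 came from Hill-equation fits of concentration-response data.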

[14] = Cell Viability - LYMP2-007 (AID 979); settings: LYMP2-007 lymphoblastoid cell viability; series mostly up to 92.2 µM;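 further: cells exposed to compound for 24 h before reading; 0% = DMSO only and the negative end = 92 µM tetraoctylammonium bromide; nearly all actives have a fitted effect of over 60% in size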
Summary of the method: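 Human lymphoblastoid cells (2500/well) were plated in complete medium, incubated 5 hr at 37 C, then exposed to compounds for 24 hr at 37 C. Intracellular ATP was read by CellTiter-Glo luminescence after 30 min at room temperature; AC50 from Hill fits.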

[15] = Cell Viability - LYMP2-016 (AID 984); settings: LYMP2-016 lymphoblastoid cell viability, qHTS; series mostly up to 92.2 µM; further: on the % scale 0 is the no-effect control and ±100 the full control effect; nearly all actives have a fitted effect of over 55% in size
Summary of the method: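 Concentration-dependent ATP depletion measured in LYMP2-016 lymphoblastoid cells, 24 h, 37 C; luciferase-based luminescent detection; Hill-equation AC50.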

[16] = Cell Viability - LYMP2-018 (AID 985); settings: LYMP2-018 lymphoblastoid cells, viability (qHTS); series mostly up to 92.2 µM;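 further: compound exposure lasted 24 hr at 37 °C; plate controls were DMSO only for no effect and tetraoctylammonium bromide at 92 µM for full effect; nearly all actives have a fitted effect of over 50% in size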
Summary of the method: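 Human lymphoblastoid cells (2500/well) were pre-incubated 5 hr at 37 C, then exposed to compounds for 24 hr at 37 C in complete medium. Viability was read as intracellular ATP by CellTiter-Glo luminescence; AC50 values came from Hill-equation fits.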

[17] = Cell Viability - LYMP2-020 (AID 986); settings: series mostly up to 92.2 µM;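 further: plate controls were DMSO only for no effect and tetraoctylammonium bromide at 92 µM for full effect; nearly all actives have a fitted effect of over 55% in size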
Summary of the method: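 Human lymphoblastoid cells, 2500/well, were pre-incubated 5 hr at 37 C, then exposed to compounds for 24 hr at 37 C in complete medium. Intracellular ATP was read by CellTiter-Glo luminescence, and AC50 was derived by Hill fitting of concentration-response data.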

[18] = qHTS Assay for Identification of Small Molecule Inducers of Hypoxia Response (AID 2120; active means well fitted curve in the direction sought with a large enough effect in the signal ratio, with a control signal flat, not every such curve was filed as active; the % refers to the signal ratio; further: 0% is about no effect); settings: hypoxia response reporter cells, beta-lactamase ratio readout; series mostly up to 104 µM
Summary of the method: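 HRE-beta-lactamase reporter in CellSensor HRE-bla ME-180 cells, 2500 cells/well in Opti-MEM with 0.5% dialyzed FBS; compounds tested as titration series, 17 h at 37 degrees C. CCF4 substrate 2.5 h at room temperature; AC50 from 460/530 nm ratio.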

[19] = qHTS assay for small molecule agonists of the antioxidant response element (ARE) signaling pathway measured by Nrf2-dependant transcriptional activity - cell viability counter screen (AID 720653; active means well fitted curve in the direction sought with a large enough effect in the repeat runs; an effect the other way counts as inactive or inconclusive; further: on the % scale 0 is the no-effect control and ±100 the full control effect); settings: ARE-bla HepG2 viability, CellTiter-Glo ATP luminescence, 16 h; hits give low values
Summary of the method: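 ARE-bla HepG2 cells treated with compounds for 16 h at 37C; this counter screen measures viability as intracellular ATP by CellTiter-Glo luminescence after 30 min at room temperature.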

[20] = qHTS assay for cell viability of HEK293 cells (AID 743288); settings: ATP luminescence (CellTiter-Glo), 18 h, hits give low values; further: on the % scale 0 is the no-effect control and ±100 the full control effect; nearly all actives have a fitted effect of over 50% in size
Summary of the method: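 Luminescent ATP quantitation served as the viability read-out. Cells (parental HEK293, 2,000/well) received compounds after at least 5 h at 37 C and were exposed for 18 h before a 30 min room-temperature reagent step.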

Cc1ccc([N+](=O)[O-])cc1
inactive: Potency [1] > 92 µM | Potency [2] > 92 µM | Potency [3] > 92 µM | Potency [4] > 92 µM | Potency [5] > 92 µM | outcome [6] | outcome [7] | outcome [8] | outcome [9] | outcome [10] | outcome [11] | outcome [12] | Potency [13] | Potency [14] | Potency [15] | Potency [16] | Potency [17] | Potency [18] | max response [19] -6.34% | max response [20] 0.535%

Clc1ccc(C(Cl)(Cl)Cl)cc1Cl
inactive: Potency [1] > 92 µM | Potency [2] > 92 µM | Potency [3] > 92 µM | Potency [4] > 92 µM | Potency [5] > 92 µM | outcome [6] | outcome [7] | outcome [8] | outcome [9] | outcome [10] | outcome [11] | outcome [12] | Potency [13] | Potency [14] | Potency [15] | Potency [16] | Potency [17] | Potency [18] | max response [19] -18% | max response [20] 4.98%

O=S(=O)(O)F
inactive: Potency [1] > 92 µM | Potency [2] > 92 µM | Potency [3] > 92 µM | Potency [4] > 92 µM | Potency [5] > 92 µM | outcome [6] | outcome [7] | outcome [8] | outcome [9] | outcome [10] | outcome [11] | outcome [12] | Potency [13] | Potency [14] | Potency [15] | Potency [16] | Potency [17] | Potency [18] | max response [19] -6.55% | max response [20] -2.74%

Clc1ccc(C(Cl)(Cl)Cl)c(Cl)c1
inactive: Potency [1] > 92 µM | Potency [2] > 92 µM | Potency [3] > 92 µM | Potency [4] > 92 µM | Potency [5] > 92 µM | outcome [6] | outcome [7] | outcome [8] | outcome [9] | outcome [10] | outcome [11] | outcome [12] | Potency [13] | Potency [14] | Potency [15] | Potency [16] | Potency [17] | Potency [18] | max response [19] -1.74% | max response [20] -3.16%

O=[N+]([O-])c1ccccc1-c1ccccc1
inactive: Potency [1] > 92 µM | Potency [2] > 92 µM | Potency [3] > 92 µM | Potency [4] > 92 µM | Potency [5] > 92 µM | outcome [6] | outcome [7] | outcome [8] | outcome [9] | outcome [10] | outcome [11] | outcome [12] | Potency [13] | Potency [14] | Potency [15] | Potency [16] | Potency [17] | Potency [18] | max response [19] 1.78% | max response [20] 0.829%

ClC(Br)Br
inactive: Potency [1] > 92 µM | Potency [2] > 92 µM | Potency [3] > 92 µM | Potency [4] > 92 µM | Potency [5] > 92 µM | outcome [6] | outcome [7] | outcome [8] | outcome [9] | outcome [10] | outcome [11] | outcome [12] | Potency [13] | Potency [14] | Potency [15] | Potency [16] | Potency [17] | Potency [18] | max response [19] 0.446% | max response [20] 0.132%

CCCCCCCCCCCOC(=O)c1ccccc1C(=O)OCCCCCCCCCCC
inactive: Potency [1] > 92 µM | Potency [2] > 92 µM | Potency [3] > 92 µM | Potency [4] > 92 µM | Potency [5] > 92 µM | outcome [6] | outcome [7] | outcome [8] | outcome [9] | outcome [10] | outcome [11] | outcome [12] | Potency [13] | Potency [14] | Potency [15] | Potency [16] | Potency [17] | Potency [18] | max response [19] 3.11% | max response [20] 3%

O=NN1CCCCC1
inactive: Potency [1] > 92 µM | Potency [2] > 92 µM | Potency [3] > 92 µM | Potency [4] > 92 µM | Potency [5] > 92 µM | outcome [6] | outcome [7] | outcome [8] | outcome [9] | outcome [10] | outcome [11] | outcome [12] | Potency [13] | Potency [14] | Potency [15] | Potency [16] | Potency [17] | Potency [18] | max response [19] -0.59% | max response [20] -2.6%

Nc1ccc2ccccc2c1
inactive: Potency [1] > 92 µM | Potency [2] > 92 µM | Potency [3] > 92 µM | Potency [4] > 92 µM | Potency [5] > 92 µM | outcome [6] | outcome [7] | outcome [8] | outcome [9] | outcome [10] | outcome [11] | outcome [12] | Potency [13] | Potency [14] | Potency [15] | Potency [16] | Potency [17] | Potency [18] | max response [19] -2.01% | max response [20] 3.26%

S=c1[nH]c2ccccc2[nH]1
inactive: Potency [1] > 92 µM | Potency [2] > 92 µM | Potency [3] > 92 µM | Potency [4] > 92 µM | Potency [5] > 92 µM | outcome [6] | outcome [7] | outcome [8] | outcome [9] | outcome [10] | outcome [11] | outcome [12] | Potency [13] | Potency [14] | Potency [15] | Potency [16] | Potency [17] | Potency [18] | max response [19] 2.67% | max response [20] 7.64%

OCCBr
inactive: Potency [1] > 92 µM | Potency [2] > 92 µM | Potency [3] > 92 µM | Potency [4] > 92 µM | Potency [5] > 92 µM | outcome [6] | outcome [7] | outcome [8] | outcome [9] | outcome [10] | outcome [11] | outcome [12] | Potency [13] | Potency [14] | Potency [15] | Potency [16] | Potency [17] | Potency [18] | max response [19] 1.65% | max response [20] 5.14%
